Results reported in PubChem BioAssay AID1159580 (chemical genetic matrix, 2015).
Out of some 5,500 compounds screened, about 2,000 (36%) were called active. Another 18% or so got no clear call; they are omitted. No stated cut-off is given here; in the data, active means normalized growth mostly below about 0.91 (no sharp cut-off); inconclusive means no clear call, values can overlap the other calls; inactive means mostly above about 0.92. This is one part of the list.

Assay: chemical genetic growth profiling, strain panel (AID 1159580);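 further: tested at 20 µM; growth read once vehicle control cultures reached saturation at 30 °C; 1 = growth at the plate median or of vehicle wells; lower values mean less growth of the strain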
Details: S. cerevisiae deletion strains, growth OD

Measured: normalized growth

O=C(ON=C1CCCCC1)c1ccc([N+](=O)[O-])cc1
inactive: locus YAR019C, strain CDC15, hits give low values 0.949 | locus YBL105C, strain PKC1, hits give low values 0.959 | locus YBR135W, strain CKS1, hits give low values 0.947 | locus YBR136W, strain MEC1, hits give low values 0.956 | locus YBR160W, strain CDC28, hits give low values 0.959 | locus YDL017W, strain CDC7, hits give low values 0.952 | locus YDL028C, strain MPS1, hits give low values 0.95 | locus YDL101C, strain DUN1, hits give low values 0.954 | locus YDL108W, strain KIN28, hits give low values 0.948 | locus YDL132W, strain cdc53, hits give low values 0.944 | locus YDL214C, strain PRR2, hits give low values 0.849 | locus YDR052C, strain DBF4, hits give low values 0.962 | locus YDR054C, strain cdc34, hits give low values 0.948 | locus YDR226W, strain ADK1, hits give low values 0.948 | locus YDR477W, strain SNF1, hits give low values 0.833 | locus YER123W, strain YCK3, hits give low values 0.817 | locus YER133W, strain GLC7, hits give low values 0.762 | locus YFL009W, strain cdc4, hits give low values 0.942 | locus YFL029C, strain CAK1, hits give low values 0.938 | locus YFR003C, strain YPI1, hits give low values 0.953 | locus YFR019W, strain FAB1, hits give low values 0.886 | locus YFR028C, strain CDC14, hits give low values 0.942 | locus YGR040W, strain KSS1, hits give low values 0.828 | locus YGR052W, strain FMP48, hits give low values 0.843 | locus YGR092W, strain DBF2, hits give low values 0.889 | locus YHR079C, strain IRE1, hits give low values 0.784 | locus YHR082C, strain KSP1, hits give low values 0.901 | locus YHR205W, strain SCH9, hits give low values 0.829 | locus YIL147C, strain SLN1, hits give low values 0.946 | locus YJL095W, strain BCK1, hits give low values 0.771 | locus YJL128C, strain PBS2, hits give low values 0.981 | locus YJL157C, strain FAR1, hits give low values 0.82 | locus YJR016C, strain ILV3, hits give low values 0.953 | locus YJR066W, strain TOR1 (second series), hits give low values 0.814 | locus YJR066W, strain TOR1, hits give low values 0.838 | locus YKL048C, strain ELM1, hits give low values 0.974 | locus YKL067W, strain YNK1, hits give low values 0.865 | locus YKL101W, strain HSL1, hits give low values 0.881 | locus YKL193C, strain SDS22, hits give low values 0.934 | locus YKL203C, strain TOR2, hits give low values 0.888 | locus YLR133W, strain CKI1, hits give low values 0.874 | locus YLR403W, strain SFP1, hits give low values 0.783 | locus YML070W, strain DAK1, hits give low values 0.819 | locus YMR001C, strain CDC5, hits give low values 0.947 | locus YMR205C, strain PFK2 (second series), hits give low values 0.876 | locus YMR277W, strain FCP1, hits give low values 0.938 | locus YNL006W, strain LST8, hits give low values 0.943 | locus YNL020C, strain ARK1, hits give low values 0.876 | locus YNL161W, strain CBK1, hits give low values 0.941 | locus YNL183C, strain NPR1, hits give low values 0.916 | locus YNL207W, strain RIO2, hits give low values 0.944 | locus YNL222W, strain SSU72, hits give low values 0.948 | locus YNL307C, strain MCK1 (second series), hits give low values 0.851 | locus YOL078W, strain AVO1, hits give low values 0.937 | locus YOL136C, strain PFK27, hits give low values 0.85 | locus YOR061W, strain CKA2, hits give low values 0.867 | locus YOR119C, strain RIO1, hits give low values 0.877 | locus YOR231W, strain MKK1, hits give low values 0.826 | locus YOR329C, strain SCD5, hits give low values 0.949 | locus YPL031C, strain PHO85, hits give low values 0.78 | locus YPL153C, strain RAD53, hits give low values 0.794 | locus YPL204W, strain HRR25, hits give low values 0.784 | locus YPL209C, strain IPL1, hits give low values 0.952 | locus YPR025C, strain CCL1, hits give low values 0.948 | locus YPR106W, strain ISR1, hits give low values 0.969 | locus YPR111W, strain DBF20, hits give low values 0.968 | strain NNK1, hits give low values 0.972 | strain TSCII, hits give low values 0.936
active: locus YHR030C, strain SLT2, hits give low values 0.576 | locus YLR113W, strain HOG1, hits give low values 0.69 | locus YPL256C, strain CLN2, hits give low values 0.829
